Test results as given in PubChem BioAssay (Tox21).
Results filed as inconclusive are left out. Where a call stands in place of a potency, no number is given. A number with no mark means an inactive call. Active and inactive are the calls of the source. Calls follow the shape of the dose curve; as a rule, active = well fitted cell-killing curve with a large enough effect in the repeat runs; inconclusive = weak or mixed curves, or effect the other way; inactive = flat fitted curve, though single readings scatter.

Legend:
[1] = cAMP Responsive Elements (CRE) small molecule antagonists, cell-based qHTS assay: qHTS cell viability counter screen (AID 2060913); also: nearly all actives have a fitted effect of over 40% in size
Procedure, shortened: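 CRE-bla HEK293T cells (2,000/well, 18 h) given compound plus NKH477 0.25 uM final for 3 h at 37C; viability counter-screen by CellTiter-Glo luminescence in same wells after 30 min.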

[2] = cAMP Responsive Elements (CRE) small molecule agonists, cell-based qHTS assay: qHTS cell viability counter screen (AID 2060914);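 also: viability read after 3 h of compound exposure; nearly all actives have a fitted effect of over 50% in size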
Procedure, shortened: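 CRE-bla HEK293T cells in 10% dialyzed FBS medium were exposed to compounds for 3 h at 37C after 18 h plating. CellTiter-Glo was then added in the same wells, and luminescence was read after 30 min at room temperature.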

SMILES	Potency [1]	Potency [2]	viability change, negative = cytotoxic [1]	activity change, negative = cytotoxicity [2]
CC1(C)[C@@H](OC(=O)CCC(=O)O)CC[C@]2(C)[C@H]3C(=O)C=C4[C@@H]5C[C@@](C)(C(=O)O)CC[C@]5(C)CC[C@@]4(C)[C@]3(C)CC[C@@H]12	inactive	inactive		
CN1CCOC(c2ccccc2)c2ccccc2C1 (stereo not given)	inactive	inactive		
COc1cnc(NS(=O)(=O)c2ccc(N)cc2)nc1	inactive	inactive		
CCCCCCCCCO	inactive	inactive		
CCN(CC)C(C)CN1c2ccccc2Sc2ccccc21 (stereo not given)	inactive	inactive		
CC1(C)NC(=O)N(c2ccc([N+](=O)[O-])c(C(F)(F)F)c2)C1=O	inactive	inactive		
C=CC(=O)NC(C)(C)C	inactive	inactive		
N[C@H](C(=O)O)c1ccc(O)cc1			2.5% [at 18.9 µM]	-13.1% [at 18.9 µM]
C[C@@H](CN(C)C)CN1c2ccccc2Sc2ccccc21	inactive	inactive		
CCOC(=O)c1ncn2c1CN(C)C(=O)c1cc(F)ccc1-2	inactive	inactive		
O=C(OCCCCCCOC(=O)c1ccccc1)c1ccccc1	inactive	inactive		
CC(=O)[C@H]1[C@H](C#N)C[C@H]2[C@@H]3CC=C4C[C@@H](O)CC[C@]4(C)[C@H]3CC[C@@]21C	inactive	inactive		
CCCCCCCCCCCCCCCC(=O)OC			14.8% [at 18.9 µM]	-20.6% [at 18.9 µM]
O=C(O)O			7.81% [at 8.39 µM]	-5.94% [at 8.39 µM]
Cc1ccc2c(n1)Oc1ccc(C(C)C(=O)OCC(=O)N(C)C)cc1C2 (stereo not given)	inactive	inactive		
